# PubChem BioAssay
# Calls of active or inactive are those of the source.
# Columns and labels:
# [1] = compounds binding Alexa647 anti-His antibody – biochemical, small-molecule microarray, 635 nm fluorescence, artefact control for SMM control protein annotation, primary screen (AID 1128); settings: higher = more signal;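 further: score merges feature fluorescence with signal-to-noise for each printed compound spot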
# [2] = test system: Human papillomavirus type 1a E7 protein (residues 1-88); experiment: HPV1a E7 small-molecule binders, primary screen, biochemical, small-molecule microarray, residues 1-88, 635 nm (AID 1129); settings: small-molecule microarray binding, fluorescence 635 nm; higher = more signal
# [3] = target: Focal adhesion kinase 1 (Homo sapiens) (UniProt Q05397); experiment: PTK2 protein binding on printed compound slides – biochemical, small-molecule microarray, 635/667 nm fluorescence, BSA, DTT, primary screen (AID 1130); settings: 635 nm fluorescence, higher = more signal;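 further: composite of spot emission at 667 nm and signal to noise over triplicate slides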
# Chain of Focal adhesion kinase 1 (Homo sapiens) (Q05397 whole entry, looked up): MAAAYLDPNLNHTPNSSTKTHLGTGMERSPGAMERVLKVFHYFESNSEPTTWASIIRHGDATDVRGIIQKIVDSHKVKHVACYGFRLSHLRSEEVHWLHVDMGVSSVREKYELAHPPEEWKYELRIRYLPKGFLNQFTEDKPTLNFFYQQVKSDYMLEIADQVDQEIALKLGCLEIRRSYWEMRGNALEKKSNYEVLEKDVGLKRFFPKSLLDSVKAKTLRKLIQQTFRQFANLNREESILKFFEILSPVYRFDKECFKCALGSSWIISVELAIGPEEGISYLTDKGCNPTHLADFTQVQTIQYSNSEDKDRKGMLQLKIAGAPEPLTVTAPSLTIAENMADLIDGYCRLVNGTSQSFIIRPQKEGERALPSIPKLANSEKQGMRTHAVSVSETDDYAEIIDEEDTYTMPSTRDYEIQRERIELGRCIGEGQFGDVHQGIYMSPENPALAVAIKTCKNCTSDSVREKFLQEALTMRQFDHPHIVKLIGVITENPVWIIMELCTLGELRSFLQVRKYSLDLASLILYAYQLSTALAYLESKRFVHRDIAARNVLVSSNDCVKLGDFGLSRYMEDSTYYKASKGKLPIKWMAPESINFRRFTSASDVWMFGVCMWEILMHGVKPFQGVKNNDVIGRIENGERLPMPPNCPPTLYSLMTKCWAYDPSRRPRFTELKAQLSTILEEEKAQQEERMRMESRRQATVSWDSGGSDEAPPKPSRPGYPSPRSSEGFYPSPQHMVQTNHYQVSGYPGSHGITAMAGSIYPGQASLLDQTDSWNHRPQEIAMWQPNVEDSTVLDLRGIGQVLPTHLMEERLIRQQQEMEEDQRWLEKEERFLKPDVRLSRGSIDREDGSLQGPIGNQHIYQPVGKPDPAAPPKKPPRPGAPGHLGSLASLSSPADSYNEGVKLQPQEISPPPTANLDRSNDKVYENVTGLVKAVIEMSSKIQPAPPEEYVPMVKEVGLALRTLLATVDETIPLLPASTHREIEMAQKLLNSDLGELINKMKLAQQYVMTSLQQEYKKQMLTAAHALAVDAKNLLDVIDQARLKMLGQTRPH
# [4] = test system: Fibrinogen (Alexa647-labelled); experiment: Alexa647-fibrinogen binding to printed small molecules – biochemical, small-molecule microarray, 635/667 nm fluorescence, artefact control for SMM control-protein annotation, profiling panel (AID 1131); settings: fibrinogen-A647 binding fluorescence, higher = more signal;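 further: z-score merges 667 nm fluorescence with per-spot signal-to-noise over triplicate slides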
# [5] = target: Follistatin (Homo sapiens) (UniProt P19883); experiment: FST protein binding to printed compounds – biochemical, small-molecule microarray, 635/667 nm fluorescence, primary screen (AID 1132); settings: 635 nm fluorescence, higher = more signal
# Chain of Follistatin (Homo sapiens) (P19883 whole entry, looked up): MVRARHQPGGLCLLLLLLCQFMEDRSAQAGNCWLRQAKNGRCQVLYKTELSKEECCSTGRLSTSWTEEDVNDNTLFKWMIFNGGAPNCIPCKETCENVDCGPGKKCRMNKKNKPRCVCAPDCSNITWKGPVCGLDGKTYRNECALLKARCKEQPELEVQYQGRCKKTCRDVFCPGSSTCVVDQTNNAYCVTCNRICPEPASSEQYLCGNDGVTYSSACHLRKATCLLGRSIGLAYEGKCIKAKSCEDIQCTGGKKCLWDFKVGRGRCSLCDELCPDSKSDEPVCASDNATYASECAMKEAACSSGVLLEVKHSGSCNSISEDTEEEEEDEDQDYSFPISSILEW
# [6] = target: Fibroblast growth factor 2 (Homo sapiens) (UniProt P09038); experiment: basic fibroblast growth factor binding to printed compounds – biochemical, small-molecule microarray, 635/667 nm fluorescence, primary screen (AID 1133); settings: FGF2, fluorescence 635/667, higher = more signal
# Chain of Fibroblast growth factor 2 (Homo sapiens) (P09038 whole entry, looked up): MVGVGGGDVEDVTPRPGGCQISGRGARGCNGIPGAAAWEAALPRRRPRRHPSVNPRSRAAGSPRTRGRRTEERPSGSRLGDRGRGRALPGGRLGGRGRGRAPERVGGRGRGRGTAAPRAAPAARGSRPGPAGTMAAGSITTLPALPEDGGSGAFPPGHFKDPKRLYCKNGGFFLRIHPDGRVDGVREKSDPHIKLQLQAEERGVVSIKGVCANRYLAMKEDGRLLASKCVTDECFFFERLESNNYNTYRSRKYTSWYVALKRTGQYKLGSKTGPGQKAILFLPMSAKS
# [7] = JC-1 mitochondrial potential readout, lung cancer cells – cell-based, A549, JC-1 fluorescence, basal, 24 h, 100 nL, profiling panel (AID 1138); settings: higher = more signal;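 further: A549 lung adenocarcinoma cells under basal conditions with no added stimulus; test concentration not given here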
# Lefty1 = Lefty1 protein binding to printed compounds – biochemical, small-molecule microarray, 635/667 nm fluorescence, primary screen (AID 1139); settings: fluorescence 635/667, higher = more signal
# [8] = test system: wheat germ agglutinin (Triticum aestivum), Alexa647-labelled; experiment: Alexa647-WGA lectin binding to printed small molecules – biochemical, small-molecule microarray, 635/667 nm fluorescence, artefact control for SMM control-protein annotation, profiling panel (AID 1140); settings: WGA-A647 binding, 635 nm fluorescence, higher = more signal;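 further: score merges 667 nm feature emission with signal to noise over triplicate slides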
# [9] = target: Luciferin 4-monooxygenase (Photinus pyralis) (UniProt P08659); experiment: inhibition of purified Photinus pyralis luciferase – biochemical, luminescence, purified enzyme, 2006 set, primary screen (AID 1141); settings: purified firefly luciferase, SteadyGlo luminescence, 30 min; higher = more signal, called active from +8 up or from −8 down;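 further: cell-free assay with purified firefly luciferase at 100 ng per well in PBS; test concentration not given here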
# Chain of Luciferin 4-monooxygenase (Photinus pyralis) (P08659 whole entry, looked up): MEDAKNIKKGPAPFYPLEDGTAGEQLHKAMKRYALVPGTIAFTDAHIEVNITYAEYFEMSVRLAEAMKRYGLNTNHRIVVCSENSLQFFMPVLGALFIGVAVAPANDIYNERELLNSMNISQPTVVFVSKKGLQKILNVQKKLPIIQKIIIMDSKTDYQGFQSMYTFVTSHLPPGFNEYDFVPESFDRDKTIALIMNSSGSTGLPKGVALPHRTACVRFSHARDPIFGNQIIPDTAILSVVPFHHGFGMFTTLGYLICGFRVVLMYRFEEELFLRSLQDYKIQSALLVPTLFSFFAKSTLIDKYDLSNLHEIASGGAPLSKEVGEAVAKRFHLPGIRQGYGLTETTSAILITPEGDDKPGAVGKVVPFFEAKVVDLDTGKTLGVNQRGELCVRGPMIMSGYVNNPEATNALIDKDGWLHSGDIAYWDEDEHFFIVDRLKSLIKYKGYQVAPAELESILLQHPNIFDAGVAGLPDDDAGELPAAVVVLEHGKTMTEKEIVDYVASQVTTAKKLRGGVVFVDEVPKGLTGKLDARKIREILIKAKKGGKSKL
SMILES,composite z-score [1],composite z-score [2],composite z-score [3],composite z-score [4],composite z-score [5],composite z-score [6],z-score [7],composite z-score (Lefty1),composite z-score [8],z-score [9]
COc1cccc([C@@H]2[C@@H](C)CC[C@H]3C(=O)N(C)[C@@H](C(C)C)C(=O)N23)c1,0.381,0.694,1.24,-0.0271,0.388,0.348,1.68,0.915,0.168,-1.56 (inactive)
COc1ccc([Si](C)(C)[C@@H]2[C@@H](CCO)O[C@]3(C(=O)N(Cc4ccccc4)c4ccccc43)[C@H]2C)cc1,1.42,0.319,0.331,-0.153,0.32,1.21,-0.234,0.32,-0.139,-0.238 (inactive)
COCCOC(=O)N1C(=O)[C@@]2(c3cc(C#CCNC(N)=O)ccc31)[C@H](c1ccc(OCCO)cc1)N1[C@H](c3ccccc3)[C@H](c3ccccc3)OC(=O)[C@H]1[C@@H]2C(=O)Nc1nc2ccccc2s1,0.0799,-0.393,0.0616,0.398,1.28,0.779,-2.32,0.83,0.755,-3.42 (inactive)
N#Cc1ccc(NN2C(C(O)CCc3ccccc3)C=CC3C(=O)N(c4ccccc4)C(=O)C32)cc1 (stereo not given),1.31,1.08,0.945,0.846,0.353,-0.431,-0.3,-0.85,1.34,-0.98 (inactive)
C=CCC(OC(C)=O)[C@@H]1[C@@H](N(Cc2cc3ccccc3o2)C(=O)c2ccc(C)cc2)c2cc(OCCCO)ccc2N1C(=O)c1ccc2ccccc2n1 (stereo not given in full),-0.88,-0.593,0.178,-0.589,0.573,-0.0362,1.57,-0.114,-0.475,-1.33 (inactive)
COCCOC(=O)N1C(=O)[C@@]2(c3cc(C#CCCO)ccc31)[C@H](C(=O)N1CCCCCCC1)[C@H]1C(=O)O[C@H](c3ccccc3)[C@H](c3ccccc3)N1[C@@H]2c1ccc(O)cc1,1.12,1.18,1.49,0.555,1.34,0.661,1.65,0.957,1.1,-0.888 (inactive)
CCCCCCc1nc(C2CC2)c(C)c2c1[Si](C(C)C)(C(C)C)OC2,-0.095,-1.51,-0.695,-0.687,-0.0256,-0.0723,-0.451,-0.238,-0.982,-0.441 (inactive)
CC(C)[Si]1(C(C)C)OCc2cc(C3CC3)nc(-c3ccccc3)c21,-1.42,-0.722,-0.294,-0.742,0.441,-0.5,0.325,-0.165,-0.625,-0.525 (inactive)
O=C1O[C@H](c2ccccc2)[C@H](c2ccccc2)N2[C@H]1[C@@H](C(=O)Nc1nc3ccccc3s1)[C@]1(C(=O)Nc3ccc(C#CC4=CCCCC4)cc31)[C@H]2c1ccccc1OCCO,0.485,1.15,0.66,0.797,0.968,1.2,-2.27,0.966,-0.17,-1.01 (inactive)
Cc1ccc(S(=O)(=O)N[C@H]2COC(=O)CC=C[C@H](C)COC(=O)N[C@@H](C)C(=O)CC=C[C@@H]2C)cc1,-0.45,-0.368,-0.502,-0.446,0.953,1.43,0.204,1.65,-0.557,-0.537 (inactive)
COCCOC(=O)N1C(=O)[C@@]2(c3cc(C#CCNC(N)=O)ccc31)[C@H](c1ccc(OCCO)cc1)N1[C@H](c3ccccc3)[C@H](c3ccccc3)OC(=O)[C@H]1[C@@H]2C(=O)N1CCCCCCC1,-0.347,0.718,0.422,0.355,1.35,0.117,-0.99,0.854,0.884,-1.45 (inactive)
Cc1ccc(S[C@]2(C(=O)NC(C)C)CC(=O)N(C3Cc4ccccc4C3)[C@@H]2c2ccc(CO)cc2)cc1,2.13,0.627,0.447,0.686,0.34,-0.438,0.186,0.123,0.923,0.187 (inactive)
O=C1O[C@@H](c2ccccc2)[C@@H](c2ccccc2)N2[C@@H](c3ccc(OCCO)cc3)[C@]3(C(=O)Nc4ccc(C#CCCO)cc43)[C@@H](C(=O)N3CCN(c4ncccn4)CC3)[C@H]12,0.468,1,0.341,0.941,1.34,0.331,-0.0856,0.635,1.2,0.47 (inactive)
CC(C)[Si](OCCCNS(=O)(=O)c1ccc(Br)cc1)(C(C)C)C(C)C,0.479,1.04,0.339,0.348,0.928,0.828,-0.87,0.513,0.622,-1.22 (inactive)
O=C(CS)NCCCCCNC(=O)[C@H]1C[C@H]2C(=O)N[C@@H](Cc3ccccc3)C(=O)N2[C@H]1c1ccc(O)cc1,1.58,1.06,0.485,0.948,1.43,1.14,-0.586,0.854,1.21,-2.91 (inactive)
COC(=O)C1=CC(c2ccc(CO)cc2)=CC(c2cccs2)N(Cc2cccc(OC(F)(F)F)c2)C=C1C(=O)OC (stereo not given),2.15,1.23,0.409,0.97,0.289,-0.316,1.49,0.0703,1.4,-0.926 (inactive)
C[N+](C)(C)CCCCNC(=O)[C@@H]1C[C@@H]2C(=O)N3CCC[C@H]3C(=O)N2[C@@H]1c1cccc(OCCO)c1,2.72,0.143,0.275,-0.181,1.39,1.73,-0.0151,0.859,-0.392,-1.23 (inactive)

SMILES,composite z-score [1],composite z-score [2],composite z-score [3],composite z-score [4],composite z-score [5],composite z-score [6],z-score [7],composite z-score (Lefty1),composite z-score [8],z-score [9]
CC(C)[C@H]1NC(=O)[C@@]23C(=O)N[C@@H](Cc4ccccc4)C2[C@H](C)[C@@]2(C)O[C@H]2C3/C=C/C/C=C\CNC(=O)[C@H](C)NC1=O (stereo not given in full),0.661,-0.983,-0.67,-0.908,-0.412,0.862,-0.134,-0.62,-1.03,-0.0632 (inactive)
C=CCc1cccc([C@@H]2[C@@H](C)CC[C@H]3C(=O)N4[C@H](c5cccc(CC=C)c5)[C@@H](C)CC[C@H]4C(=O)N23)c1,0.22,1.09,0.19,0.991,1.28,0.704,3.36,0.644,0.846,-0.744 (inactive)
COc1ccc([Si](C)(C)[C@@H]2[C@@H](CC(=O)N(CCO)Cc3ccccc3)O[C@]3(C(=O)N(Cc4cccc(N5CCC5=O)c4)c4ccccc43)[C@H]2C)cc1,0.863,1.1,0.545,-0.0806,1.3,1.4,-0.282,1.49,0.163,0.352 (inactive)
COC(=O)C[C@H]1O[C@]2(C(=O)N(Cc3ccccc3)c3ccc(I)cc32)[C@@H](C)[C@@H]1[Si](C)(C)c1ccc(OC)cc1,-0.421,-0.807,-0.172,-0.774,-0.274,-0.222,0.0578,-0.603,0.322,0.417 (inactive)
COCCOC(=O)N1C(=O)[C@@]2(c3cc(C#CCCO)ccc31)[C@H](c1ccc(O)cc1)N1[C@H](c3ccccc3)[C@H](c3ccccc3)OC(=O)[C@H]1[C@@H]2C(=O)Nc1nc2ccccc2s1,0.607,1.19,0.214,0.992,1.27,0.955,-2.54,1.22,0.658,0.0884 (inactive)
C=CCNC(=O)[C@H]1[C@@H]2C(=O)O[C@@H](c3ccccc3)[C@@H](c3ccccc3)N2[C@@H](c2ccccc2OCCO)[C@]12C(=O)N(C(=O)OCCOC)c1ccc(C#CCNC(N)=O)cc12,1.26,1.17,0.409,0.742,0.776,0.104,0.423,0.629,1.11,-0.963 (inactive)
CCOC(=O)C[C@H]1[C@H](OC(=O)c2cc3ccccc3oc2=O)[C@@H](NC(=O)c2ccc3ccccc3c2)c2cc(OCCCO)ccc2N1C(=O)c1ccc2ccccc2n1,0.322,1.04,0.0147,0.973,0.986,0.927,1.33,0.488,1.05,-0.233 (inactive)
C[C@H]1COC(=O)[C@H](Cc2ccccc2)NC(=O)[C@@H](C)COC(=O)[C@H](Cc2ccccc2)NC1=O,1.46,1.12,0.327,0.194,0.593,0.635,1.04,1.03,0.523,-0.443 (inactive)
COc1ccc([Si](C)(C)[C@H]2[C@H](CC(=O)N(CCO)Cc3ccccc3)O[C@@]3(C(=O)N(C)c4ccccc43)[C@@H]2C)cc1,1.62,1.08,0.711,-0.0177,1.06,1.01,1.61,1.11,-0.0039,0.59 (inactive)
O=C1O[C@@H](c2ccccc2)[C@@H](c2ccccc2)N2[C@@H](c3ccc(O)cc3)[C@]3(C(=O)Nc4ccccc43)[C@@H](C(=O)N3CCN(c4ncccn4)CC3)[C@H]12,0.265,1.19,0.225,0.179,0.169,-0.0433,0.948,-0.173,-0.387,-1.51 (inactive)
CO[C@@H]1COC(=O)[C@@H]2CCCN2C(=O)CC=C[C@@H](C)[C@H](OC)COC(=O)[C@@H]2CCCN2C(=O)CC=C[C@H]1C,-0.775,-1.7,-0.191,-1.15,1.34,1.58,1.01,1.31,-0.949,-1.44 (inactive)
COc1cc([C@@H]2N[C@H](C(=O)O)Cc3c2[nH]c2ccccc32)cc(OC)c1OC,0.386,0.431,0.161,0.514,0.275,0.254,0.559,0.531,0.373,-0.538 (inactive)
C=CCN1C(=O)[C@@]2(O[C@@H](CCn3cc([C@H](O)c4ccccc4)nn3)[C@H]([Si](C)(C)c3ccc(OC)cc3)[C@H]2C)c2cc(N3CCOC3=O)ccc21,1.34,1.16,0.533,-0.285,0.0302,0.0085,0.899,-0.192,-0.605,-0.731 (inactive)
C=CC[C@]1(C(=O)O)N=C(c2ccc(OCCCO)cc2)O[C@H]1c1ccccc1,0.254,-0.531,-0.231,0.243,-0.367,-0.503,-0.124,-1.09,1.25,-1.8 (inactive)
C=C(COC)/C(=C/C[C@H](OC(C)=O)c1ccc(OCCO)cc1)c1cnc2ccccc2c1,-0.418,1.14,0.771,0.333,1.4,0.813,1.8,1.27,1.23,-1.81 (inactive)
CO[C@@H]1COC(=O)[C@H](C)NC(=O)CC=C[C@@H](C)[C@H](OC)COC(=O)[C@H](C)NC(=O)CC=C[C@H]1C,0.284,0.207,0.0533,0.38,0.614,0.989,1.64,0.59,0.222,-1.57 (inactive)
